Where “and” joins values, the source holds several entries; their conditions need not be identical. Identical values can stand only once. Calls of active or inactive are those of the source. Rule for the calls: active = hit-call score of the fitted dose curve at least 0.9, where 1 is the maximum; inactive = score below 0.9.
Experiments:
[1] = BSK_hDFCGF_Proliferation: Cell Proliferation Assessment in the BioMAP Diversity Plus: hDFCGF Assay (AID 2283059); settings: primary human foreskin fibroblasts;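 note: curves fitted for both rise and fall of signal versus DMSO baseline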
How it was run: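 Primary human foreskin fibroblasts, sub-confluent; […]; 10% TCA fix, 0.1% SRB stain, A560 total protein. Gain/loss fitted bidirectionally vs DMSO control.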

[2] = BSK_hDFCGF_SRB: Viability Assessment in the BioMAP Diversity Plus: hDFCGF Assay (AID 2283061); settings: primary human foreskin fibroblasts;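 note: cells exposed to compound for 24 h before the read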
How it was run: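 Human foreskin primary fibroblasts were treated with compound and assessed 24 h after dosing. Total protein was measured by sulforhodamine B staining (0.1% SRB after 10% TCA fixation, 560 nm read) as a cytotoxicity marker, with bidirectional fitting against DMSO baseline.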

[3] = read-out: TIMP metallopeptidase inhibitor 1 (TIMP1), TIMP1 (gene 7076); assay: BSK_hDFCGF_TIMP1: BioMAP Diversity Plus: hDFCGF Assay for TIMP metallopeptidase inhibitor 1 (TIMP1) Biomarker Activity (AID 2283062); settings: primary human foreskin fibroblasts; actives raise or lower the signal
How it was run: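 Primary human foreskin fibroblasts in the hDFCGF system were dosed with compound for 24 h, then TIMP-1 was measured by ELISA. Activity was fitted bidirectionally relative to DMSO control; parallel SRB staining assessed cytotoxicity.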

[4] = read-out: Plasminogen activator inhibitor-1 (PAI1), SERPINE1 (gene 5054); assay: BSK_hDFCGF_PAI1: BioMAP Diversity Plus: hDFCGF Assay for Plasminogen activator inhibitor-1 (PAI1) Biomarker Activity (AID 2283066); settings: primary human foreskin fibroblasts; actives raise or lower the signal
How it was run: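 Human foreskin fibroblast primary cells, 24 h chemical exposure; PAI-1 measured by ELISA. Bidirectional fitting relative to DMSO; parallel cultures stained with SRB for total protein to flag overt cytotoxicity.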

[5] = read-out: Intercellular Adhesion Molecule 1 (ICAM1), ICAM1 (gene 3383); assay: BSK_KF3CT_ICAM1: BioMAP Diversity Plus: KF3CT Assay for Intercellular Adhesion Molecule 1 (ICAM1) Biomarker Activity (AID 2283067); settings: primary human keratinocytes with fibroblasts; actives raise or lower the signal
How it was run: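 Human keratinocyte plus foreskin fibroblast primary co-culture was exposed to chemical for 24 h. ICAM-1 was then quantified by ELISA, and the data were fit bidirectionally against DMSO as the negative control and baseline.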

[6] = read-out: Interferon-gamma inducible Protein 10 (IP10), CXCL10 (gene 3627); assay: BSK_KF3CT_IP10: BioMAP Diversity Plus: KF3CT Assay for Interferon-gamma inducible Protein 10 (IP10) Biomarker Activity (AID 2283068); settings: primary human keratinocytes with fibroblasts; actives raise or lower the signal
How it was run: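 In a primary skin co-culture of keratinocytes and fibroblasts, IP-10 is quantified by ELISA at 24 h after dosing. SRB staining of parallel wells monitors overt toxicity. Curves are fitted both directions against DMSO.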

[7] = BSK_KF3CT_SRB: Viability Assessment in the BioMAP Diversity Plus: KF3CT Assay (AID 2283069); settings: primary human keratinocytes with fibroblasts;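 note: fitted for both signal gain and loss against DMSO baseline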
How it was run: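 Human keratinocyte and foreskin fibroblast co-culture exposed to chemical for 24 h. Total protein measured in parallel cultures by 0.1% sulforhodamine B staining after 10% TCA fixation, read at 560 nm; bidirectional fit relative to DMSO.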

[8] = read-out: Interleukin-1 alpha (IL1a), IL1A (gene 3552); assay: BSK_KF3CT_IL1a: BioMAP Diversity Plus: KF3CT Assay for Interleukin-1 alpha (IL1a) Biomarker Activity (AID 2283070); settings: primary human keratinocytes with fibroblasts; actives raise or lower the signal
How it was run: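 Primary human keratinocyte plus foreskin fibroblast co-culture, dosed and measured at 24 h in 96-well plates. IL-1a level quantified by ELISA; bidirectional fit relative to DMSO.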

[9] = read-out: TIMP metallopeptidase inhibitor 2 (TIMP2), TIMP2 (gene 7077); assay: BSK_KF3CT_TIMP2: BioMAP Diversity Plus: KF3CT Assay for TIMP metallopeptidase inhibitor 2 (TIMP2) Biomarker Activity (AID 2283071); settings: primary human keratinocytes with fibroblasts; actives raise or lower the signal
How it was run: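 Co-culture of human primary keratinocytes and foreskin fibroblasts, measured 24 h after chemical dosing. TIMP-2 quantified by ELISA and fitted in both directions relative to DMSO. Cytotoxicity checked in parallel cultures by SRB total-protein staining.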

[10] = read-out: C-C motif chemokine 2 (Homo sapiens) (UniProt P13500); assay: BSK_KF3CT_MCP1: BioMAP Diversity Plus: KF3CT Assay for Monocyte Chemoattractant Protein 1 (MCP1/CCL2) Biomarker Activity (AID 2283073); settings: primary human keratinocytes with fibroblasts; actives raise or lower the signal
How it was run: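 Human keratinocyte plus foreskin fibroblast primary co-culture exposed to chemical for 24 h. MCP-1 levels measured by ELISA. Bidirectional curve fitting relative to DMSO negative control as baseline.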

[11] = read-out: urokinase plasminogen activator (uPA), PLAU (gene 5328); assay: BSK_KF3CT_uPA: BioMAP Diversity Plus: KF3CT Assay for urokinase plasminogen activator (uPA) Biomarker Activity (AID 2283075); settings: primary human keratinocytes with fibroblasts; actives raise or lower the signal
How it was run: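 Primary human keratinocyte/foreskin fibroblast co-culture exposed to chemical; uPA measured by ELISA at 24 h. Bidirectional fit versus DMSO, with parallel SRB total-protein staining for cytotoxicity.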

CD40, CD40 (gene 958) = assay: BSK_LPS_CD40: BioMAP Diversity Plus: LPS Assay for CD40 Biomarker Activity (AID 2283076); settings: primary human HUVEC with PBMC; actives raise or lower the signal
How it was run: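 Primary human umbilical vein endothelial cells co-cultured with peripheral blood mononuclear cells, LPS-stimulated, were dosed with chemical and read 24 h later. CD40 levels were measured by ELISA and fitted bidirectionally against DMSO as negative control and baseline.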

[12] = read-out: E-selectin (Homo sapiens) (UniProt P16581); assay: BSK_LPS_Eselectin: BioMAP Diversity Plus: LPS Assay for Eselectin Biomarker Activity (AID 2283077); settings: primary human HUVEC with PBMC; actives raise or lower the signal
How it was run: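 Human umbilical vein endothelial cells co-cultured with peripheral blood mononuclear cells under LPS stimulation; E-selectin measured by ELISA 24 h after chemical dosing. Activity fitted bidirectionally against DMSO as negative control and baseline.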

[13] = BSK_LPS_SRB: Viability Assessment in the BioMAP Diversity Plus: LPS Assay (AID 2283079); settings: primary human HUVEC with PBMC;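 note: total protein by sulforhodamine B absorbance as a cytotoxicity measure; measured one day after compound addition; fitted in both directions against DMSO so loss or gain of signal counts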
How it was run: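 Human umbilical vein endothelial cells co-cultured with PBMC (LPS system) were dosed for 24 h. Total protein was stained with 0.1% sulforhodamine B after 10% TCA fixation, read at 560 nm, and fitted bidirectionally against DMSO baseline.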

[14] = read-out: Interleukin-1 alpha (IL1a), IL1A (gene 3552); assay: BSK_LPS_IL1a: BioMAP Diversity Plus: LPS Assay for Interleukin-1 alpha (IL1a) Biomarker Activity (AID 2283080); settings: primary human HUVEC with PBMC; actives raise or lower the signal
How it was run: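 Human umbilical vein endothelial cells co-cultured with peripheral blood mononuclear cells were LPS-stimulated and exposed to test chemicals for 24 h. IL-1 alpha was quantified by ELISA, with bidirectional curve fitting against DMSO as the negative control and baseline.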

[15] = read-out: Macrophage colony-stimulating factor (MCSF), CSF1 (gene 1435); assay: BSK_LPS_MCSF: BioMAP Diversity Plus: LPS Assay for Macrophage colony-stimulating factor (MCSF) Biomarker Activity (AID 2283083); settings: primary human HUVEC with PBMC; actives raise or lower the signal
How it was run: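 Human umbilical vein endothelial cells co-cultured with peripheral blood mononuclear cells were exposed to compound for 24 h. M-CSF levels were measured by ELISA, and bidirectional curve fitting used DMSO as the negative control and baseline.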

[16] = read-out: Tissue Factor, F3 (gene 2152); assay: BSK_LPS_TissueFactor: BioMAP Diversity Plus: LPS Assay for Tissue Factor Biomarker Activity (AID 2283084); settings: primary human HUVEC with PBMC; actives raise or lower the signal
How it was run: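 Human umbilical vein endothelial cells co-cultured with peripheral blood mononuclear cells were dosed and stimulated with LPS. Cell-surface CD142 was quantified by ELISA at 24 h. Activity was fitted bidirectionally against DMSO baseline.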

[17] = read-out: Tumor necrosis factor (Homo sapiens) (UniProt P01375); assay: BSK_LPS_TNFa: BioMAP Diversity Plus: LPS Assay for Tumour Necrosis Factor alpha (TNFa) Biomarker Activity (AID 2283085); settings: primary human HUVEC with PBMC; actives raise or lower the signal;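 for AC50: TNFa protein level quantified by ELISA in the co-culture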
How it was run: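 Human umbilical vein endothelial cells co-cultured with PBMC and stimulated with LPS. TNFa was measured by ELISA 24 h after chemical dosing, fitted bidirectionally relative to DMSO.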

[18] = read-out: Vascular cell adhesion molecule 1 (VCAM1), VCAM1 (gene 7412); assay: BSK_LPS_VCAM1: BioMAP Diversity Plus: LPS Assay for Vascular cell adhesion molecule 1 (VCAM1) Biomarker Activity (AID 2283086); settings: primary human HUVEC with PBMC; actives raise or lower the signal
How it was run: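 Human umbilical vein endothelial cells co-cultured with PBMC and stimulated with LPS; VCAM-1 measured by ELISA 24 h after dosing. Bidirectional curve fitting against DMSO baseline; cytotoxicity tracked in parallel by SRB total-protein staining.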

CD38, CD38 (gene 952) = assay: BSK_SAg_CD38: BioMAP Diversity Plus: SAg Assay for CD38 Biomarker Activity (AID 2283087); settings: primary human HUVEC with PBMC; actives raise or lower the signal
How it was run: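 Human HUVEC plus PBMC co-culture stimulated with superantigen; CD38 measured by ELISA 24 h after chemical dosing. Fluorescence read-out, bidirectional fit against DMSO; cytotoxicity tracked in parallel by SRB and Alamar Blue.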

Measured: AC50

Chain of E-selectin (Homo sapiens) (P16581 whole entry, looked up): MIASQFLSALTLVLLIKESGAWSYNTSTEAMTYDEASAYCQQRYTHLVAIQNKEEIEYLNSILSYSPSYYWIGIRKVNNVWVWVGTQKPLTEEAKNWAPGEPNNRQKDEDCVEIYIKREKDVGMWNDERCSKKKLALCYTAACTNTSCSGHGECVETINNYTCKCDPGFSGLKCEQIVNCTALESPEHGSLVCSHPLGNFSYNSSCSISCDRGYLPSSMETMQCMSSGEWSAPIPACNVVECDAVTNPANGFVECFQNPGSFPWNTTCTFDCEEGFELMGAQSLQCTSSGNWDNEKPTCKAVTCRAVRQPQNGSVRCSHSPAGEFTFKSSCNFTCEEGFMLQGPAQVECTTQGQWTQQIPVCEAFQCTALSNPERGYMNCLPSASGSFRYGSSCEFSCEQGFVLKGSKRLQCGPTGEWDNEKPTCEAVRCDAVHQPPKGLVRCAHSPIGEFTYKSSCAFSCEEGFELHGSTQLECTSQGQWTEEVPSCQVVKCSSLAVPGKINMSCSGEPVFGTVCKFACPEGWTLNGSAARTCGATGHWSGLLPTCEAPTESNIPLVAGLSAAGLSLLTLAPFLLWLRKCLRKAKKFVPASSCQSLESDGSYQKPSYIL
Chain of Tumor necrosis factor (Homo sapiens) (P01375 whole entry, looked up): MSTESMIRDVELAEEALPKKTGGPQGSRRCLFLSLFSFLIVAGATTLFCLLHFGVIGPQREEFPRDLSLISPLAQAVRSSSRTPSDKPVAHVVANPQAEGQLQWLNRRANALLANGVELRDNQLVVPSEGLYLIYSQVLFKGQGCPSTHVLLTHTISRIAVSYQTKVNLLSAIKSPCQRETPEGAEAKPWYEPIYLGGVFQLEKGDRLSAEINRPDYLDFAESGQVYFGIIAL

CCCCCCCCCCCCCCCCCC[N+](C)(C)C
inactive: [17]
active: [1] 0.388 µM | [2] 1.34 µM | [3] 3.47 µM | [4] 1.13 µM | [5] 3.6 µM | [6] 3.66 µM | [7] 2.49 µM | [8] 6.81 µM | [9] 1.2 µM | [10] 3.36 µM | [11] 3.33 µM | CD40, CD40 (gene 958) 6.84 µM | [12] 8.27 µM | [13] 2.72 µM | [14] 1.22 µM | [15] 5 µM | [16] 8.03 µM | [18] 7.96 µM | CD38, CD38 (gene 952) 5 µM

Cc1cc(-n2nc3ccc(Cl)cc3n2)c(O)c(C(C)(C)C)c1
inactive: all assays above

CN(C)Cc1cc(C(C)(C)C)c(O)c(C(C)(C)C)c1
active: [1] 23.9 µM and 24.5 µM
inactive: all other assays above

Sc1nc2ccccc2s1
active: [13] 3.97 µM | [16] 4.28 µM
inactive: all other assays above

CCCCCCC(O)CCCCCCCCCCC(=O)OC (stereo not given)
active: [1] 4.09 µM | [4] 6.22 µM
inactive: all other assays above

CN(C)c1ccc(C(c2ccccc2)c2ccc(N(C)C)cc2)cc1
active: [1] 3.87 µM | CD40, CD40 (gene 958) 20 µM | [12] 15.6 µM | [13] 12.5 µM | [14] 34.7 µM | [15] 8.45 µM | [17] 1.6 µM | [18] 4.93 µM | CD38, CD38 (gene 952) 20 µM
inactive: all other assays above

O=C(C(=O)c1ccccc1)c1ccccc1
inactive: all assays above

Oc1cccc2ccccc12
active: [1] 13.3 µM | [16] 6.27 µM
inactive: all other assays above

CCCCCCCCCC/C=C/C1CC(=O)OC1=O (stereo not given)
inactive: all assays above

COC(=O)/C=C\C(=O)OC
active: [18] 8.6 µM
inactive: all other assays above

CC[N+](CC)(CC(=O)Nc1c(C)cccc1C)Cc1ccccc1
inactive: all assays above

CC(C)CC(=O)CC(C)CC(C)C (stereo not given)
active: [1] 39.5 µM | [2] 34.7 µM | [4] 32.2 µM | [5] 31.8 µM | [7] 36.7 µM | [8] 35 µM | [9] 32.2 µM | [10] 37.1 µM | [11] 30.4 µM | [12] 29.6 µM | [13] 31.7 µM | [14] 35 µM
inactive: [3] | [6] | CD40, CD40 (gene 958) | [15] | [16] | [17] | [18] | CD38, CD38 (gene 952)

Cc1cccnc1
inactive: all assays above

CCC(C)=NO
inactive: all assays above

CC[N+](CC)(CC(=O)Nc1c(C)cccc1C)Cc1ccccc1 (tested in a mixture with another compound)
inactive: all assays above

C1CN(CCOCCN2CCOCC2)CCO1
inactive: all assays above

Source: PubChem BioAssay (EPA / NIEHS)
